TEAD-YAP inh: TEAD-YAP interaction inhibition; HEK-TIYL cells, TEAD-Gal4/YAP UAS-luciferase luminescence; inhibition, % at 9.12 µM; 640,000 tested, 1.4% active; AID 1259422; in the data active = inhibition above about 32%;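 note: 0% = median of test compound wells and 100% = reference inhibitor wells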
MITF inh: human MITF inhibition, primary screen. 650,000 tested, 0.91% active. inhibition, % at 2.6 µM. AID 1259374. O75030. AlphaScreen MITF homodimerization, bead proximity signal; in the data active = inhibition above about 50%;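 note: 0% = vehicle wells with protein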
FBW7 act: human FBW7 E3 ligase activation, primary screen; normalized activity (activation), % at 26.1 µM; Q969H0; 650,000 tested, 0.13% active; AlphaScreen FBW7–phospho-cyclin E peptide binding, activator screen; in the data active = normalized activity above about 1.9%;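 note: purified mutant Fbw7 with reduced substrate affinity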
GPR151 ag: human GPR151 activation; Q8TDV0; PathHunter beta-arrestin GPR151 cells, luminescence; activation, % at 11.2 µM; 650,000 tested, 1% active; in the data active = activation above about 4.9%;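 note: 0% = median of compound wells and 100% = cells with positive control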
Target sequence (Q8TDV0 whole entry, looked up): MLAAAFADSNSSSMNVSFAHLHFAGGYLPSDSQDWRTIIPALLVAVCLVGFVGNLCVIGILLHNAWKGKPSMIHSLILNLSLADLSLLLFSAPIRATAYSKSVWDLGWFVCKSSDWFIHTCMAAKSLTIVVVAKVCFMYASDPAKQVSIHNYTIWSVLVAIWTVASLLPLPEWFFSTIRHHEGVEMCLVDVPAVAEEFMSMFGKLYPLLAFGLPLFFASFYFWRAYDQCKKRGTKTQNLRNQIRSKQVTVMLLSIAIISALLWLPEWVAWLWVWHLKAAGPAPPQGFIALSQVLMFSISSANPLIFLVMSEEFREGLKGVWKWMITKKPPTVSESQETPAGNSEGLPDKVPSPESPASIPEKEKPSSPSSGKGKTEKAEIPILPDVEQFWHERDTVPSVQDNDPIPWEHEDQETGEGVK
MITF inh conf: human MITF inhibition, confirmation | shares compounds with MITF inh | AlphaScreen MITF homodimerization, biotin/His-MITF beads | inhibition, % at 2.6 µM | 4,700 tested, 16% active | AID 1259372;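 active = inhibition above a cutoff derived from the DMSO control wells, cut at about 28% in these data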;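 note: 0% = MITF dimer wells with DMSO only; inhibitors lower the bead chemiluminescence by keeping MITF from dimerizing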
AlphaScreen intf2: AlphaScreen optical interference, counter-screen; LysRS AlphaScreen counterscreen, signal interference, triplicate; inhibition, % at 2.6 µM; 4,700 tested, 7.6% active; shares compounds with MITF inh;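 active = inhibition above a cutoff derived from the DMSO control wells, cut at about 30% in these data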
* marks the source's active call; other numbers are inactive results; . = no result shown. The list is not random: actives were taken first. Their share in the collection is about 3.4%.

SMILES	TEAD-YAP inh	MITF inh	FBW7 act	GPR151 ag	MITF inh conf	AlphaScreen intf2
CC(=O)Nc1ccc(Nc2nccn3c(-c4cccc5ccccc45)cnc23)cc1	11	-14	0	0	.	.
Cc1c(S(=O)(=O)Nc2cccc(Cl)c2)c(=O)n(C)c(=O)n1C	-2	2	0	0	.	.
CCOC(=O)CN(C)Cc1ccc(OC)cc1OC	-9	-1	0	0	.	.
COc1ccc(C2C(C(=O)Nc3ccc(C)cc3)=C(C)Nc3ncnn32)cc1OC (stereo not drawn)	-11	69*	0	1	7	12
O=C(CNCCCN1CCOCC1)Nc1ccc(C(=O)N2CCCCC2)cc1	-3	85*	0	-1	3	20
O=C(Cc1ccccc1[N+](=O)[O-])Nc1cccc(I)c1	-7	-22	0	0	.	.
Cc1[nH]n(-c2ncc(C(=O)O)c(=O)[nH]2)c(=O)c1Cc1ccccc1	0	83*	0	1	64*	95*
CCOc1cccc(OCCCN2CCN(CC)CC2)c1	-2	74*	0	-2	18	16
Cc1cccc(NC(=S)NNC(=O)CC(C)O)c1C (stereo not drawn)	9	57*	0	-2	-7	-9
CCCOc1ccc(C2Oc3ccc(Br)cc3C3CC(c4ccc(Cl)cc4)=NN32)cc1 (stereo not drawn)	-28	74*	0	-2	5	15
CCOC(=O)N1CCN(CC(=O)N2c3ccccc3CC2C)CC1 (stereo not drawn)	0	67*	0	-1	5	10
CCOc1ccc(-n2cc(C(=O)Nc3ccccc3C(F)(F)F)c3cc(OC)c(OC)cc3c2=O)cc1	-4	27	0	1	.	.
Clc1ccc(CN2CCN(C3CC4CCC3C4)CC2)cc1 (stereo not drawn)	-9	79*	0	0	16	18
COC(=O)NNC(=O)c1ccc(OC)c(OC)c1	-2	6	0	-1	.	.
COc1cccc(CN2CCN(Cc3ccc(OC)c4ccccc34)CC2)c1OC	-3	70*	0	2	7	13
CC(C)n1cnc2c(Nc3ccccc3)nc(Nc3cnccn3)nc21	-24	9	0	0	.	.
c1ccc(CN2CCN(Cc3cccc4ccccc34)CC2)nc1	7	64*	0	5	4	7
C=CCOc1ccc(/C(O)=C2\C(=O)C(=O)N(c3nc(C)c(C(=O)OCC)s3)C2c2ccc(Cl)cc2)c(C)c1 (stereo not drawn)	-4	11	0	1	.	.
Nc1ccc2nc(SCC(=O)Nc3ccccc3)sc2c1	-38	4	0	2	.	.
CCC(C)(C)n1nnnc1CN(Cc1ccccc1)Cc1cccs1	1	76*	0	-1	6	8
O=C(NC(=S)Nc1ccc2[nH]c(=O)[nH]c2c1)c1ccccc1Cl	-9	99*	0	0	-10	-3
O=C1C(=O)N(CCCn2ccnc2)C(c2ccncc2)/C1=C(/O)c1ccccc1 (stereo not drawn)	6	-9	0	0	.	.
Cc1ccc(-n2nc3c(c2NC(=O)CC2CCCCC2)CSC3)cc1	5	-10	0	0	.	.
OC(CNCCNc1cccc2ccccc12)COCc1ccc(Cl)cc1 (stereo not drawn)	-2	53*	0	-1	-5	1
CCCn1c(C)cn2c3c(=O)n(C/C=C/c4ccccc4)c(=O)n(C)c3nc12	10	6	0	1	.	.
SMILES	TEAD-YAP inh	MITF inh	FBW7 act	GPR151 ag	MITF inh conf	AlphaScreen intf2
N#Cc1c(N2CCN(C(=O)Nc3ccc(Cl)c(Cl)c3)CC2)nc(-c2ccccc2)c2c1CCCC2	-2	2	0	1	.	.
CN(C)c1cccc(Nc2cc(NCc3nc4ccccc4[nH]3)ncn2)c1	-6	-1	0	0	.	.
N#Cc1cccc(NC(=O)CCCc2ccccc2)c1	-41	-12	0	0	.	.
Cn1cccc1CN1CCN(Cc2ccccc2)CC1	8	70*	0	1	7	20
CCN1CCN(CCOc2ccc(C(C)=O)cc2)CC1	0	78*	0	0	1	16
CCN1CCN(CCCOc2cccc(Oc3ccccc3)c2)CC1	-6	69*	-1	-1	7	16
COC(=O)c1sc2ccccc2c1NC(=O)c1ccc(C(=O)c2ccccc2)cc1	7	11	0	2	.	.
Clc1cc2c(c3ncccc13)OCN(Cc1cccnc1)C2	84*	94*	-1	0	96*	100*
CCCNc1nc(N2CCN(c3ccccn3)CC2)nc2c1ncn2-c1ccsc1	12	8	0	2	.	.
CCNc1nc(C)cc(NCc2cccc(C(F)(F)F)c2)n1	18	7	0	-1	.	.
O=C(NCc1ccc(F)cc1)C1CC(=O)N(c2ccc(F)cc2)C1 (stereo not drawn)	-4	73*	0	-1	9	14
COc1cccc(CN2CCN(Cc3ccccn3)CC2)c1	6	51*	0	-1	-2	-8
CN1CCN(CCOc2ccc(C=O)cc2)CC1	-44	74*	0	-1	6	14
COc1ccc(/C=C/C(=O)c2cccc(OC)c2)cc1	-16	-1	0	-1	.	.
CCc1ccc(CN2CCN(CC3CC=CCC3)CC2)cc1 (stereo not drawn)	-8	69*	0	-1	-4	1
O=C1NC(=S)S/C1=C\c1ccccc1[N+](=O)[O-]	1	4	-1	0	.	.
CC(=O)N1CCN(c2c([N+](=O)[O-])cc(C(F)(F)F)cc2[N+](=O)[O-])CC1	-4	6	0	2	.	.
COc1cc(/C=N/Nc2ccccc2)cc(OC)c1O	-15	11	1	1	.	.
CCOC(=O)c1cnc(-n2[nH]c(C)c(CCO)c2=O)[nH]c1=O	-4	86*	0	-1	13	65*
CC(C)NC(=O)CCCCCn1nnc2ccccc2c1=O	2	-6	0	1	.	.
N#Cc1ccc(OCC(O)CN2CCN(CCOc3ccccc3)CC2)cc1 (stereo not drawn)	-3	81*	0	-1	2	9
O=C(NCCN1CCOCC1)c1cccc(-c2ccccc2)c1	-5	75*	0	0	11	6
O=C(Cc1cccc2ccccc12)Nc1nnc(-c2ccncc2)o1	2	71*	0	0	52*	98*
O=C(Nc1ccc(N2CCOCC2)cc1)c1ccc2nc(Nc3ccc(N4CCOCC4)cc3)sc2c1	-4	5	0	0	.	.
O=C(c1cc(-c2ccccc2)nc2ccccc12)N1CCN(c2ccccc2)CC1	7	-5	0	0	.	.
SMILES	TEAD-YAP inh	MITF inh	FBW7 act	GPR151 ag	MITF inh conf	AlphaScreen intf2
COc1cccc(N2CCN(CC(O)COCC3=CCC4CC3C4(C)C)CC2)c1 (stereo not drawn)	6	73*	0	0	2	-1
O=C(c1ccc(-c2ccccc2)cc1)N1CCN(Cc2ccccc2C(F)(F)F)CC1	-11	65*	0	1	2	4
N#CC1=C(N)Oc2c(ccc3cccnc23)C1c1ccc(Br)cc1 (stereo not drawn)	17	12	-1	-1	.	.
O=C(COC(=O)c1cc(=O)c2ccccc2o1)NCc1ccc(Cl)cc1	11	52*	0	-1	-9	-5
O=[N+]([O-])c1ccccc1CN1CCC(N2CCCC2)CC1	-10	57*	0	0	10	2
O=C(O)c1ccccc1NCc1ccccc1[N+](=O)[O-]	0	9	0	2	.	.
